Reference: PubChem BioAssay AID720551 (National Center for Advancing Translational Sciences (NCATS), 2013)
Among all 340,000 compounds or so, about 1,300 (0.38%) were called active.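 How the source made its calls: active means maximum activity change below -70%; inconclusive means maximum activity change between -70% and -50%; inactive means maximum activity change above -50%.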 The sample as a whole holds a higher share of actives than the screen did.

Biological target: Voltage-gated inwardly rectifying potassium channel KCNH2 (Homo sapiens) (UniProt Q12809)
Sequence (Q12809 whole entry, looked up): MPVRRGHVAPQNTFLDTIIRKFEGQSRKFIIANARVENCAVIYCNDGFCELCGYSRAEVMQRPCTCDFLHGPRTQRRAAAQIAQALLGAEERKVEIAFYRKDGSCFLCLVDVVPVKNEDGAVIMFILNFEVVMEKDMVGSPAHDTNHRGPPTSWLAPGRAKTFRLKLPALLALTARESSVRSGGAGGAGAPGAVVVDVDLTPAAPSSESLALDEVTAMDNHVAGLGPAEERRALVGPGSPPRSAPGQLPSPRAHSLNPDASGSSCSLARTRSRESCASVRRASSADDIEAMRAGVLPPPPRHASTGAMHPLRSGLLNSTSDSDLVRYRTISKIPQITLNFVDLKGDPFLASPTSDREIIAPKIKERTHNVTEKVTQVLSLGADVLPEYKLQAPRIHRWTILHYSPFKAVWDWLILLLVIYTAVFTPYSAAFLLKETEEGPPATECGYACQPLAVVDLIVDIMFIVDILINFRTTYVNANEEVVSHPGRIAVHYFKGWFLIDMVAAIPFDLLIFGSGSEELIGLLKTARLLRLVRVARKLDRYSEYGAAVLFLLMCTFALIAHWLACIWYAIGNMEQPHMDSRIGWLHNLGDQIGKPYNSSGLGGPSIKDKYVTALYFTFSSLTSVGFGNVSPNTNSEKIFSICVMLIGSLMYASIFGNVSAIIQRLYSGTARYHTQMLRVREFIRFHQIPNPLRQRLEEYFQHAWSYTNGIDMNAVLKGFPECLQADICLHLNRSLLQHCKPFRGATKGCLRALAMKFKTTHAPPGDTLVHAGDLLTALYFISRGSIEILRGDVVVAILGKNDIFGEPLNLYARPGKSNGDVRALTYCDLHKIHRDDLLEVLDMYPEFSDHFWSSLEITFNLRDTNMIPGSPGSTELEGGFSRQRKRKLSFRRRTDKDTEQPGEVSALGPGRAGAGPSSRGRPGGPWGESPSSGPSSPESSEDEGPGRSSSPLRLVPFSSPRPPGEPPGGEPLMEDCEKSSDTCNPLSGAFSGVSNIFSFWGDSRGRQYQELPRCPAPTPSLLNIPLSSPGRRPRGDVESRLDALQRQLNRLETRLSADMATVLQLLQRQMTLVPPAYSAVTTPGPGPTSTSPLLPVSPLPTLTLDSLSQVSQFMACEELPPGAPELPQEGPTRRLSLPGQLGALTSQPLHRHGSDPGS
Test: qHTS for Inhibitors of KCHN2 3.1: Wildtype qHTS
Details: U2OS, BacMam KCNH2, thallium flux FluxOr; at 1.84 µM; active compounds read low
Method in brief: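 U2OS cells were transduced with wild-type KCNH2 virus (2.03 x 10^8 / mL) for 4 h at room temperature, then cultured overnight at 37 C. Thallium flux was read with FluxOr dye. Rate constants were normalized to DMSO controls.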
On the % scale 0 is the no-effect control and ±100 the full control effect.

Row | Structure (SMILES) | activity change
1 | CCCCNc1nc2ccccc2nc1NS(=O)(=O)c1cccs1 | -1.02% (inactive)
2 | O=C(c1ccc(Cl)c([N+](=O)[O-])c1)N1CCN(c2ccccc2)CC1 | 9.59% (inactive)
3 | CCOCCCN(C)C1CCN(C(=O)c2oc3ccccc3c2NC(=O)Cc2cccc([N+](=O)[O-])c2)CC1 | -97.4% (active)
4 | CCOC(=O)C(C(=O)c1ccccc1)C(c1ccccc1)c1nccc2ccccc12 (centres undefined) | 3.11% (inactive)
5 | COCC(=O)Nc1c(C(=O)N2CCCC2)oc2ccccc12 | -3.28% (inactive)
6 | NC1=CC(=O)C(=O)c2cccnc21 | -14.1% (inactive)
7 | OCC1OC(n2cnc3c(N4CCCC4)ncnc32)C(O)C1O (centres undefined) | -11.6% (inactive)
8 | CSc1ncnc2c1ncn2CCCNCc1cccs1 | 6.63% (inactive)
9 | Cc1csc(=O)n1CCC(=O)OCC(=O)Nc1ccc(N2CCOCC2)cc1 | -7.46% (inactive)
10 | COCCn1c(SCC(=O)Nc2ccc(F)cc2F)nc2c(c1=O)SCC2 | -2.69% (inactive)
11 | O=C(CCN1CCCCC1)Nc1ccc(F)c(F)c1 | -2.99% (inactive)
12 | O=C(c1ccc(Cl)cc1)c1ccc(OCC(O)CN2CCCCC2)cc1 (centres undefined) | 42.5% (inactive)
13 | CC(C)NC(=O)Nc1ccc2c(c1)C(=O)N([C@H](C)CO)C[C@H](C)[C@@H](CN(C)Cc1ccc(C(F)(F)F)cc1)OCCCC[C@@H](C)O2 | -10.8% (inactive)
14 | CC1(C)CN(CCc2ccccc2)C(=O)[C@H]1CC(=O)Nc1ccc(Br)cc1 | -7.47% (inactive)
15 | Cc1ccc([C@H]2C[C@H](O)[C@@H](n3cc(COC(=O)c4ccccc4)nn3)CN2C(=O)C2CCCCC2)cc1 | -0.947% (inactive)
16 | c1ccc(CCc2ccccn2)cc1 | 15.2% (inactive)
17 | Cc1ccc(S(=O)(=O)N2C[C@@H](C)[C@]3(C2)[C@H](O)[C@H](OC(=O)NCc2ccccc2)C[C@H]2C(=O)N(c4ccccc4)C(=O)[C@H]23)cc1 | -2.73% (inactive)
18 | CCOC(=O)C1(CCOc2ccccc2)CCN(Cc2cc(OC)cc(OC)c2)CC1 | -109% (active)
19 | COc1ccc(CN2CCC(c3nc4ccc(Cl)cc4[nH]3)CC2)cc1 | -96.7% (active)
20 | COc1ccccc1NC(=O)CCN1CCN(c2ccc(Cl)cc2)CC1 | 0.203% (inactive)
21 | CCC(CC)C(=O)Nc1ccc(S(=O)(=O)Nc2nccs2)cc1 | 0.976% (inactive)
22 | O=Cc1cn(CCOc2ccc(F)cc2)c2ccccc12 | -0.818% (inactive)
23 | O=C(CN1C(=O)NC2(CCc3ccccc32)C1=O)NC1CCCCC1 (centres undefined) | 12.5% (inactive)
24 | COc1ccccc1C(=O)NC(=S)Nc1ccc(N2CCOCC2)cc1 | -8.97% (inactive)
25 | COc1ccc(SC[C@H](Cc2ccccc2)N2CCN(CCc3ccccc3)CCC2=O)cc1 | -108% (active)
26 | COCC1CCCCN1C(=O)c1cc(COc2ccc(C)c(C)c2)on1 (centres undefined) | -11.8% (inactive)
27 | COc1cc(C)c(CN2CCN(C(=O)CCC(=O)c3ccc(C)s3)CC2)cc1OC | 1.74% (inactive)

Row | Structure (SMILES) | activity change
28 | O=C(Nc1ccnn1C1CCN(C/C=C/c2ccc(F)cc2)CC1)C1CCCC1 | -105% (active)
29 | COc1ccc2oc(C(=O)NCc3ccco3)c(C)c2c1 | 26.9% (inactive)
30 | COc1cccc(CC2(CO)CCCN(CC3=Cc4cc(OC)ccc4OC3)C2)c1 (centres undefined) | 8.29% (inactive)
31 | CCOc1ccc(NC(=O)N2CCN(CC)CC2)cc1 | 0.628% (inactive)
32 | Cc1ccc(S(=O)(=O)N2C[C@H]3C(=O)C[C@@H](c4cccc5ccccc45)N(S(=O)(=O)c4ccc(C)cc4)[C@H]3C[C@H]2c2ccc(Cl)cc2)cc1 | 5.59% (inactive)
33 | Cc1ccc(NC(=O)c2ccco2)cc1 | -2.95% (inactive)
34 | COc1ccc(NC(=O)CN(C)C(=O)c2cc(C)oc2C)cc1 | -15.3% (inactive)
35 | COc1cc(C(=O)N2CCN(C/C=C/c3ccccc3)CC2)cc(OC)c1C | -0.254% (inactive)
36 | Cc1ccc(S(=O)(=O)/N=C2\C=C(NS(=O)(=O)c3ccc(C)cc3)C(=O)c3ccccc32)cc1 | 1.35% (inactive)
37 | Cc1cccc(C)c1OCC(O)CN1CCCCC1 (centres undefined) | -71.1% (active)
38 | CC1(C)Cc2cccc(OCC(=O)N3CCN(c4ccc([N+](=O)[O-])cc4)CC3)c2O1 | -90.2% (active)
39 | CSc1ncnc2c1ncn2CCCNCC(C)c1ccccc1 (centres undefined) | -15.1% (inactive)
40 | CCc1cc(C(=O)c2ccc(OC)cc2)c(NC(=O)CN2CCN(C)CC2)s1 | -79.3% (active)
41 | Cn1c(CNC(=O)c2ccccc2F)nnc1SCc1ccc(F)cc1 | 6.63% (inactive)
42 | C#CCN(C[C@@H]1[C@@H](OC(=O)NC2CC2)[C@@H](OC(=O)NC2CC2)Cn2c(=O)ccc(=O)n21)S(=O)(=O)c1ccc(C)cc1 | 2.34% (inactive)
43 | COc1ccc(-n2c(-c3ccc(Cl)cc3)n[nH]c2=S)c(OC)c1 | -22.5% (inactive)
44 | C[C@H](CO)N1C[C@H](C)[C@@H](CN(C)S(=O)(=O)c2ccc(F)cc2)OCc2cnnn2CCCC1=O | -1.39% (inactive)
45 | Cc1cccc(C(=O)NC2CCN(CC(=O)Nc3cccc(Cl)c3)CC2)c1 | 47.4% (inactive)
46 | C[C@@H]1CN([C@@H](C)CO)C(=O)CCCn2cc(nn2)CO[C@H]1CN(C)S(=O)(=O)c1ccc(-n2cccn2)cc1 | -21.9% (inactive)
47 | CCCNC(=O)c1ccc(N2CCC3(CC2)CC(c2ccc(Cl)cc2)=NO3)c([N+](=O)[O-])c1 | -85.9% (active)
48 | Cc1cccc2sc(N(CCCN(C)C)C(=O)CCS(=O)(=O)c3ccccc3)nc12 | 3.42% (inactive)
49 | CC1CCC2(CC1)NC(=O)N(CC(=O)NCc1ccco1)C2=O (centres undefined) | 5.92% (inactive)
50 | C[C@H]1CCC(=O)N([C@H](CSc2ccccc2)Cc2ccccc2)CC1 | 9.67% (inactive)
51 | COc1ccc(-c2ccc(CN3C(CC(C)C)C(=O)N(Cc4cn(CC5CCCCC5)nn4)CCS3(=O)=O)cc2)cn1 (centres undefined) | 16.3% (inactive)
52 | Cc1nc2nc[nH]n2c(=O)c1NC(=O)c1cccc(OCC(C)C)c1 | -180% (active)
53 | CCC(c1nnnn1Cc1ccco1)N(Cc1cc2cc(OC)ccc2[nH]c1=O)C1CCCCC1 (centres undefined) | 0.509% (inactive)
54 | CCN1CCCC1CNc1ncnc2c1[nH]c1ccc(F)cc12 (centres undefined) | -81.9% (active)
